# In PubChem BioAssay (NCATS):
# Values without a mark were called inactive. Active and inactive are the calls of the source. Calls come from the whole dose curve; as a rule, active = well fitted inhibition curve with a large enough effect; inconclusive = small, poorly fitted or top-dose-only effect; inactive = flat fitted curve, though single readings scatter.
# Target: DNA polymerase III PolC-type (Bacillus subtilis (strain 168)) (UniProt P13267)
# Test: qHTS Validation Assay for the Inhibitors of DNA Replication in Gram-Positive Bacteria (AID 485295);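 for activity change, negative = inhibition: reconstituted holoenzyme with PolC plus beta clamp SSB and primase; PicoGreen fluorescence of double-stranded DNA made on primed circular M13 template; 0% = DMSO wells and -100% = EDTA-quenched background wells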
# Details: Gram-positive bacterial DNA replication assay; series mostly up to 57.1 µM; activity change, negative = inhibition: at the top concentration
# Outline: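 Double-stranded DNA product detected by PicoGreen fluorescence after EDTA quench. Compound incubated with B. subtilis holoenzyme (PolC, beta subunit, SSB, primase) before substrate addition; primed replication of M13Gori with dNTPs and NTPs at room temperature; DMSO defines 0% inhibition.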
# Potency is the fitted concentration of half-maximal effect.
# Sequence of DNA polymerase III PolC-type (Bacillus subtilis (strain 168)) (P13267 whole entry, looked up): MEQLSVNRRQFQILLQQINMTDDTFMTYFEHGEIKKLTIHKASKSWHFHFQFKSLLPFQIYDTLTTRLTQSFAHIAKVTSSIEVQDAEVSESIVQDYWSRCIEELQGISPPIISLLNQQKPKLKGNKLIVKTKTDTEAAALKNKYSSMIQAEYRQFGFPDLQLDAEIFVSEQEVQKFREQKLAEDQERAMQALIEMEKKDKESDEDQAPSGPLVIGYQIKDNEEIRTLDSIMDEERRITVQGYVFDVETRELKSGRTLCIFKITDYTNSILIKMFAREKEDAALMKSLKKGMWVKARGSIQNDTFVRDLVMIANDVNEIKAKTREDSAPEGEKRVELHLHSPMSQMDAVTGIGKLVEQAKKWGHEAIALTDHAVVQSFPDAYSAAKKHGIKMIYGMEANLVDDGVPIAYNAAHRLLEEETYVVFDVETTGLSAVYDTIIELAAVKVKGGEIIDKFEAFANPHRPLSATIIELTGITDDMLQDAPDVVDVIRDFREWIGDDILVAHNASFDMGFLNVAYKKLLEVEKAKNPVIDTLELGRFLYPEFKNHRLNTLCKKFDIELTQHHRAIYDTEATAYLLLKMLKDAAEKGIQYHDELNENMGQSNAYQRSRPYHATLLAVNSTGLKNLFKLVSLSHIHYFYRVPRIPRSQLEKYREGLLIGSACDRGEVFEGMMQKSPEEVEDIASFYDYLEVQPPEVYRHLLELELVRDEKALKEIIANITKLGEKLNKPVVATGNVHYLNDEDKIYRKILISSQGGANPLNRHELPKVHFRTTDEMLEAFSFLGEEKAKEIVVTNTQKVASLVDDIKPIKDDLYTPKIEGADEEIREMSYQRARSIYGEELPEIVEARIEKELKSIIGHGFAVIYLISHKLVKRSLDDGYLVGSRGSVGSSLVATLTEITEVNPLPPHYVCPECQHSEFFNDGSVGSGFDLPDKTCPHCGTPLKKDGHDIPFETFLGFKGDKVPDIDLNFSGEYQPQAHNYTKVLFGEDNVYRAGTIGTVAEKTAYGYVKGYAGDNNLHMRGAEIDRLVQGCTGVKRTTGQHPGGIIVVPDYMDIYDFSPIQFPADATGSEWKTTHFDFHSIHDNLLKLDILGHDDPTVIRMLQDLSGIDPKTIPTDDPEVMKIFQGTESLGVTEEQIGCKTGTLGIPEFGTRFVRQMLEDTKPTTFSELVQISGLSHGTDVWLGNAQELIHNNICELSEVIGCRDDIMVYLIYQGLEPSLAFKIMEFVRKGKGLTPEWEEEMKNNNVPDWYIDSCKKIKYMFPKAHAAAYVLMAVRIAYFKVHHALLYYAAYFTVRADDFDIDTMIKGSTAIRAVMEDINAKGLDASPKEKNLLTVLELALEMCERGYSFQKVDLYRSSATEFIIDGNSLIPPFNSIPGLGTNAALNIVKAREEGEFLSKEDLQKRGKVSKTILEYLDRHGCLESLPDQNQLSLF
SMILES,"activity change, negative = inhibition [%]",Potency
CN1C[C@H](CNC(=O)OCc2ccccc2)C[C@@H]2c3cccc4c3c(cn4C)C[C@H]21,-0.962,
O=c1c(O)c(-c2ccc(O)c(O)c2)oc2cc(O)cc(O)c12,,10.6 µM (active)
Cc1ccc(S(=O)(=O)N[C@@H](CCCCN)C(=O)CCl)cc1,3.01,
Cc1cc2c(C(C)C)c(O)c(O)c(C=O)c2c(O)c1-c1c(C)cc2c(C(C)C)c(O)c(O)c(C=O)c2c1O,,10.6 µM (active)
O=c1[nH]c2ccccc2n1CCCN1CCC(n2c(=O)[nH]c3cc(Cl)ccc32)CC1,-1.89,
Fc1ccc(C(OCCN2CCN(CCCc3ccccc3)CC2)c2ccc(F)cc2)cc1,-20.1,
CC[C@@H](CO)NC(=O)[C@@H]1C=C2c3cccc4c3c(cn4C)C[C@H]2N(C)C1,,16.8 µM (active)
C=C(C)[C@H]1Cc2c(ccc3c2O[C@@H]2COc4cc(OC)c(OC)cc4[C@@H]2C3=O)O1,-5.81,
COC[C@H]1OC(=O)c2coc3c2[C@@]1(C)C1=C(C3=O)C2CCC(=O)[C@@]2(C)C[C@H]1OC(C)=O (some centres undefined),3.61,
